From PubChem BioAssay (NCI)
Compounds without any hit were thinned out: in the full panel of roughly 79,000, 15% have a hit. A number with no mark means an inactive call. The source made the active and inactive calls. No stated cut-off is given here; in the data, active means growth inhibition above about 70%; inactive means the rest.

Experiments:
[1] = NCI Yeast Anticancer Drug Screen. Data for the rad50 strain (AID 155);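 further: 0% = growth of vehicle-only cultures of the same strain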; settings: S. cerevisiae rad50 strain growth inhibition; at 50.0 µM; active compounds read high
Procedure, shortened: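 Readout: growth inhibition relative to vehicle-treated cultures. Compound exposure was carried out in a genetically defined yeast strain deficient in DNA damage repair.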

[2] = NCI Yeast Anticancer Drug Screen. Data for the mec2-1 strain (AID 157); settings: S. cerevisiae mec2-1 strain, at 50.0 µM, active compounds read high
Procedure, shortened: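 Mutant yeast (mec2-1) grown with compound; growth inhibition relative to vehicle control reported.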

[3] = NCI Yeast Anticancer Drug Screen. Data for the sgs1 mgt1 strain (AID 161);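 further: 0% = growth of cultures given vehicle only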; settings: S. cerevisiae sgs1 mgt1 strain, at 50.0 µM, active compounds read high
Procedure, shortened: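 This yeast growth screen uses a strain with defined DNA-repair lesions; compound-treated growth is compared with vehicle-treated growth.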

[4] = NCI Yeast Anticancer Drug Screen. Data for the cln2 rad14 strain (AID 165);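 further: 0% = growth equal to vehicle treated cultures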; settings: S. cerevisiae cln2 rad14 strain, at 50.0 µM, active compounds read high
Procedure, shortened: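 Readout is yeast growth inhibition versus vehicle-treated controls, using a strain with cln2 and rad14 alterations exposed to compound.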

[5] = NCI Yeast Anticancer Drug Screen. Data for the bub3 strain (AID 167); settings: S. cerevisiae bub3 mutant strain, at 50.0 µM, active compounds read high
Procedure, shortened: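 Readout: yeast growth inhibition, expressed relative to vehicle-only wells. The test organism is a mutant strain from a panel with lesions in DNA repair or checkpoint genes.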

[6] = NCI Yeast Anticancer Drug Screen. Data for the mlh1 rad18 strain (AID 175); settings: S. cerevisiae mlh1 rad18 strain growth inhibition; at 50.0 µM; active compounds read high
Procedure, shortened: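 Genetically defined yeast (DNA repair-deficient) exposed to compounds; growth inhibition determined relative to vehicle.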

Compound	growth inhibition [1]	growth inhibition [2]	growth inhibition [3]	growth inhibition [4]	growth inhibition [5]	growth inhibition [6]
COc1ccc(Cl)cc1NC(=O)O/N=C(\Cl)C(C)C	-3.65%	7.55%	10.9%	16.2%	24.9%	-74.3%
CCN(CC)c1ccc(C(C#N)(c2ccc(N(CC)Cc3cccc(S(=O)(=O)O)c3)cc2)c2ccc(N(CC)Cc3cccc(S(=O)(=O)O)c3)cc2)cc1	-1%	8.15%	4.55%	-7.7%	-7.45%	29.6%
Cc1nc(Nc2ccc(Cl)cc2)c2cnn(-c3ccccc3)c2n1	29.1%	-7.2%	-8%	-35.9%	6.75%	26.9%
CC(=O)NO	22.1%	-4.05%	12.1%	-7.05%	-4.6%	11.3%
CCN(CC)CCN1C(=O)N(CCN(CC)CC)C(=O)C(CC)(CC)C1=O	13.9%	-2.15%	12.5%	22.9%	-1.65%	34.1%
CN1C2C=CC(=O)C1C1C(=O)N(c3ccccc3)C(=O)C12 (stereo not drawn)	25.2%	45.1%	54%	31.4%	23.8%	27.1%
COC1=CC(=O)C=C(C)C1=O	19.4%	-11.9%	-8.1%	29.7%	4%	2%
CCN(C)c1ccccc1	-5.8%	-27.8%	-3.2%	-31.9%	-6.6%	11.2%
O=C1CC(SC(=S)N2CCCCC2)C(=O)N1c1ccccc1 (stereo not drawn)	-19.6%	7.55%	-2.55%	-30.2%	7.25%	13.2%
O=C(O)C(Nc1ccccc1)c1ccccc1 (stereo not drawn)	13.4%	3.75%	9.45%	-21.9%	4.65%	-6.95%
N=c1nc2n(cc1F)[C@@H]1O[C@H](CO)[C@@H](O)[C@@H]1O2	13.4%	-3.75%	4.3%	8.55%	12.6%	-12.2%
CCc1cn(C2CC(CO)C(CO)S2)c(=O)[nH]c1=O (stereo not drawn)	-5.5%	-33%	7.85%	-6.4%	-8.55%	-6.7%
Cc1ccc(N)cc1S(=O)(=O)O	29.8%	-10.6%	-9.45%	-14.8%	3%	21.6%
N#Cc1nn(CCCl)c(=O)c2ccccc12	28.7%	17.9%	10%	12.2%	12.2%	15.4%
O=S(=O)(O)CCCC1S(=O)(=O)OCCOS1(=O)=O	-55.1%	-21.8%	-8.4%	-16.4%	-1.3%	-25.8%
CCCCn1nnnc1N	3.45%	6.4%	-8.2%	12%	17.8%	6.85%
CC(=O)C(C)(C)CCC(C)(C)C(C)=O	2.95%	-12.6%	-4%	13.1%	8.4%	-20.6%
Cn1c(=O)c2[nH]c(=S)[nH]c2n(C)c1=O	-5.85%	-20.7%	-3%	11.1%	-18.2%	-4.75%
COC1(OC)C2(Cl)CC(C(=O)O)C1(Cl)C(Cl)=C2Cl (stereo not drawn)	7.55%	3.85%	19.6%	-51.7%	-1.35%	13.7%

Compound	growth inhibition [1]	growth inhibition [2]	growth inhibition [3]	growth inhibition [4]	growth inhibition [5]	growth inhibition [6]
c1ccc(C2(c3ccccc3)CC([P+](c3ccccc3)(c3ccccc3)c3ccccc3)N=N2)cc1 (stereo not drawn)	99.3% (active)	99.6% (active)	99.7% (active)	99.4% (active)	97.5% (active)	99.5% (active)
S=C(Nc1ccc(N=Nc2ccccc2)cc1)SCc1ccc(Cl)cc1	28.4%	3.6%	20.6%	13.1%	-2.75%	14%
O=C1/C(=C/c2ccccc2)CN(C(=O)/C=C/c2ccccc2)C/C1=C\c1ccccc1	-23.6%	-19.8%	-52%	-8.15%	-11.6%	-33.2%
Nc1cccc(N2N=C(C(=O)O)CC2=O)c1	-7%	-19.8%	-40.9%	-12.7%	-2.7%	-15.6%
COc1ccc(C(=O)N=Nc2ccccc2)cc1	0.05%	0.7%	-6.85%	-49.9%	3.35%	-13.1%
COc1ccc(N2C(=O)c3c(C)ccc(C)c3C2=O)cc1	-23.8%	6.4%	19.9%	-0.5%	-3.5%	5.15%
CC(=O)NCC(OC(C)=O)c1ccc2c(c1)[nH]c1ccccc12 (stereo not drawn)	17.1%	-6.5%	-3.3%	10.1%	11.2%	31.2%
O=P(Nc1cccc(Cl)c1)(Nc1cccc(Cl)c1)c1ccccc1	96.8% (active)	74.1% (active)	96.9% (active)	76.7% (active)	85.3% (active)	95.8% (active)
COc1cc2c(oc(=O)c3cc4cc([Si](C)(C)C)oc4c(OC)c32)c2cccc(O)c12	-0.5%	-27.4%	-26.6%	-23.2%	6.9%	-8.25%
NCCSSC/C=C\CSSCCN	2.65%	1.5%	-24.1%	16.2%	-15.8%	-12.9%
N#C/C(=C\c1c(Cl)cccc1Cl)c1ccc([N+](=O)[O-])cc1	7.65%	-0.2%	16%	-4.45%	48.8%	5.1%
CCCCCCCCCCCCCCCCOc1ccc(C2=NCC(C)S2)c(C)c1 (stereo not drawn)	3.6%	2.6%	12.1%	45.7%	-1.6%	38.1%
Cc1cc(C)c(NS(=O)c2cccc(Cl)c2)c(C)c1 (stereo not drawn)	-29.1%	-26.3%	-59.2%	1.35%	-35.2%	-50.2%
COC(=O)/C(=C\c1ccc(N(CCC#N)CCC#N)cc1)NC(=O)c1cc([N+](=O)[O-])ccc1Cl	-0.55%	-3.65%	-16.1%	5.65%	-21.6%	-3.4%
COc1cc(/C=C/C(=O)Oc2ccccc2)ccc1C(=O)O/C=C/c1ccccc1	3.65%	-4.7%	1.85%	21.4%	-5.15%	13.5%
CC1CCOC2(CCCCC2)O1 (stereo not drawn)	-12.6%	-7.15%	-8.85%	-32.9%	-2.65%	16.2%
Nc1ccc(C(=O)NN2C(=O)C(Cl)C2c2ccc(O)cc2)cc1 (stereo not drawn)	-1.75%	-1.45%	-17.2%	-3.05%	4.8%	-25.6%
CC(C)/C=C(/CC(C)C)C(CCC(=O)Nc1ccccc1)C(=O)Nc1ccccc1 (stereo not drawn)	7.9%	27.7%	4.1%	10%	1.8%	35.2%
O=C(CC(C(=O)c1ccsc1)c1cccs1)c1cccs1 (stereo not drawn)	50.9%	14.2%	57.3%	36.4%	59.6%	33.8%
